Reference: PubChem BioAssay AID588342 (National Center for Advancing Translational Sciences (NCATS), 2011)
The campaign covered roughly 360,000 compounds. About 25,000 (6.9%) were called active. Inconclusive results (about 9%) are left out. Calls follow the shape of the dose curve; as a rule, active = well fitted inhibition curve with a large enough effect; inconclusive = small, poorly fitted or top-dose-only effect; inactive = flat fitted curve, though single readings scatter. For the sample, actives were picked, then their nearest neighbours and some compounds at random.

molecular target: Luciferin 4-monooxygenase (Photinus pyralis) (UniProt P08659); experiment: qHTS profiling assay for firefly luciferase inhibitor/activator using purifed enzyme and Km concentrations of substrates (counterscreen for miR-21 project); conditions: purified FLuc, luminescence inhibition; series mostly up to 57.5 µM; activity change, negative = inhibition: at the top concentration; also: nearly all actives have a fitted effect of over 55% in size;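 as to activity change, negative = inhibition: plate controls were vehicle for no effect and reference inhibitor for full effect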
From the text: MLPCN Grant: 1 R21 NS059478-01 (miR-21 grant) Assay Provider: NCGC NCGC Assay Overview: Firefly (Photinus pyralis) luciferase is one of the most commonly used transcriptional reporters for a number of reasons. It is considered one of the more dynamically responsive reporters -that is, responsive to changes in reporter transcription - as it requires no post-translational modifications and is enzymatically active directly after protein synthesis (Wood, 1998). Additionally, the half-life of the luciferase protein is short relative to other reporter-gene products (Wood, 1995). Whereas reporters with long half-lives potentially allow for increased signal due to accumulation of reporter-gene product, once accumulated in the cell, dynamic changes in reporter-gene expression may be difficult to detect(Fan and Wood, 2007; Almond et al., 2004). It has been shown that wild-type P. pyralis luciferase has a half-life of approximately […] hours in mammalian cells (Thompson et al., 1991). Firefly luciferase reporter-gene assays are also generally considered one of the most sensitive assay types (Wood, 1995; Wood, 1998). Although light produced in a bioluminescence reaction is of lower intensity than that produced during fluorescence emission, this is offset by little to no background light inherent to luminescent assays. Thus the luciferase reporter can be expressed at much lower levels than fluorescent proteins while still providing robust signal. # However, it was initially observed, in 1991, by Thompson et al., that compounds that resemble the substrates of firefly luciferase (FLuc) can act as competitive inhibitors of the enzyme, and that these compounds, upon interaction with luciferase in the cell, can actually stabilize the protein and increase its half-life. Accumulated intracellular FLuc protein can be measured as an increase in luminescence signal, upon addition of detection reagents (which contain high concentrations of FLuc substrates) commonly used in high-throughput screening. In cell-based reporter gene assays that use FLuc as the reporter gene to quantitate the potential influence of a given compound against the target biology, this apparent increase in luminescence can mistakenly be interpreted as identification of a compound that is active against the target of interest. This is the case for the miR-21 FLuc reporter gene assay used to identify inhibitors of the miR-21 pathway (PubChem AID 2289) - compounds of interest will inhibit miR-21 biogenesis/expression or activity, and are identified by causing an increase in luminescence, due to increased FLuc translation. However, FLuc inhibitory compounds that stabilize the FLuc protein will give an identical read-out, making it difficult to distinguish compounds that are active against the target from those active against FLuc. Previous profiling work to determine the prevalence of compounds that affect FLuc enzymatic activity (PubChem AID 411) identified that ~3% of the MLSMR library (then at ~72K) inhibited FLuc. […] Since the MLSMR had grown to ~350K compounds, and since it was expected that a significant percentage of compounds found active in the miR-21 FLuc assay would be FLuc inhibitors, the library was screened for activity against FLuc using a biochemical assay of purified FLuc and KM concentrations of FLuc substrates (D-luciferin and ATP).
NCGC Assay Protocol Summary: Reagents: 50mM Tris acetate, pH 7.5; 10mM Mg acetate; 10uM D-luciferin (Sigma #L9504); 10uM ATP; 0.01% Tween-20; 0.05% BSA; 10nM P. pyralis luciferase (Sigma #L9506) Control compounds used were two known firefly luciferase inhibitors (compounds (2) and (5) in Auld et al., 2010), and DMSO. […]

Sequence of Luciferin 4-monooxygenase (Photinus pyralis) (P08659 whole entry, looked up): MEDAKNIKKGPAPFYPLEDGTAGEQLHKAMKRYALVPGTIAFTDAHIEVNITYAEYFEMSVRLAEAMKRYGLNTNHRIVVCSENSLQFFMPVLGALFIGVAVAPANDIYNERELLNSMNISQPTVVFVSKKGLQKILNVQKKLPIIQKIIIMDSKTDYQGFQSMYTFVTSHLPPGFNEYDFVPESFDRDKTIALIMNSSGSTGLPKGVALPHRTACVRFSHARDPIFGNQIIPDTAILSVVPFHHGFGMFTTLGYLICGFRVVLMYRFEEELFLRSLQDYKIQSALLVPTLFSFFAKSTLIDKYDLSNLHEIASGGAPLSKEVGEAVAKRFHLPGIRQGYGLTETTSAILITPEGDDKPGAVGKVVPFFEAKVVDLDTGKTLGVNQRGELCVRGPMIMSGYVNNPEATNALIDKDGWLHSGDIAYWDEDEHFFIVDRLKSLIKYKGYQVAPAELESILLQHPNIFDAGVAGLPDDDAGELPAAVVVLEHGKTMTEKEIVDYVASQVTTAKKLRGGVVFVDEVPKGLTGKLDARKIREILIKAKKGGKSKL

Compound | Potency | activity change, negative = inhibition
COc1ccc(NC(=O)Nc2cccc3cccnc23)cc1 | 1.9 µM (active) | 
Cc1ccnc(-n2c(C)cc(/C=C3\C(=O)NC(=S)N(C)C3=O)c2C)c1 | 7.57 µM (active) | 
Cc1nn(-c2ccccc2)c(C)c1NC(=O)COC(=O)Cc1ccccc1 |  | 3.9% (inactive)
Cc1nc2ccc(N3CCN(C)CC3)cc2nc1C | 19 µM (active) | 
Cc1cc(C)cc(NC(=S)NC2CC3CCCC(C2)N3Cc2cccs2)c1 (stereo not given) |  | -1.54% (inactive)
COC(=O)C1=C(c2ccc(F)cc2F)C[C@@H]2CC[C@H]1N2C(=O)NC1CC1 |  | -0.733% (inactive)
N#Cc1ccc(Cn2cc(C(=O)c3ccco3)c3ccccc32)cc1 | 19 µM (active) | 
COc1ccc(Br)cc1CNCCc1cccc(Cl)c1 |  | 0.615% (inactive)
Fc1ccc(C2N3CCCN23)cc1 (stereo not given) |  | -2.06% (inactive)
COc1ccc(C(=O)C2CN(C)CC2C(=O)c2ccc(OC)cc2)cc1 (stereo not given) |  | -0.072% (inactive)
C[C@]12CC[C@H](O)C[C@H]1CC[C@@H]1C2CC[C@]2(C)[C@@H](C3=CC(=O)OC3)[C@@H](O)C[C@]12O (stereo not given in full) |  | 2.82% (inactive)
COc1cccc(-c2nc3ccc(N4CCN(C)CC4)cc3[nH]2)c1 | 0.269 µM (active) | 
CN1CCN(c2cc(N3CCNCC3)ccc2[N+](=O)[O-])CC1 |  | 5.49% (inactive)
CCc1cccc2c(C#N)cn(CC(=O)N3CCOCC3)c12 |  | -0.188% (inactive)
COCCNC(=O)CN1C2CCC1CC(O)(c1cccnc1)C2 (stereo not given) |  | 0.105% (inactive)
COc1cccc(N2C(=O)NC(=O)/C(=C\c3cn(C)c4ccccc34)C2=O)c1 |  | -6.34% (inactive)
COC(=O)C1=C(c2ccc(Cl)c(C(F)(F)F)c2)C[C@@H]2CC[C@H]1N2C(=O)NC1CC1 |  | -0.397% (inactive)
COC(=O)C1=C(c2ccccc2OCc2ccccc2)C[C@@H]2CC[C@H]1N2C(=O)NCc1ccc(OC)cc1 |  | 2.51% (inactive)
Cc1cc(C(=O)OCC(=O)Nc2c(F)cccc2F)c(C)n1C1CC1 |  | 2.98% (inactive)
c1ccc2sc(C3CCCNC3)nc2c1 (stereo not given) |  | -2.06% (inactive)
O=c1c2ccccc2nc(/C=C/c2ccco2)n1-c1ccccc1O |  | -4.89% (inactive)
CC(C)(C)c1ccc(OC(=O)N2CCCCC2)cc1 | 10.7 µM (active) | 
O=C(O)COc1ccccc1/C=C1\C(=O)NC(=O)N(CCC2=CCCCC2)C1=O |  | 0.408% (inactive)
Cn1c(O)c(C=NCCCC(=O)O)c(=O)n(C)c1=O |  | 2.19% (inactive)
CCN(CC)C(=O)c1ccc(NC(=O)c2sccc2-c2ccccc2)cc1 |  | -3.15% (inactive)

Compound | Potency | activity change, negative = inhibition
O=C1NC(=O)N(c2ccc(F)cc2)C(=O)/C1=C/c1ccc2c(c1)CCCN2Cc1ccccc1 |  | -11.8% (inactive)
CC(=O)Oc1ccccc1C(=O)Nc1ncc([N+](=O)[O-])s1 | 6.75 µM (active) | 
COC(=O)C1=C(c2ccc(F)cc2OCc2ccccc2)C[C@@H]2CC[C@H]1N2C(=O)NCc1ccc(OC)c(OC)c1 |  | 0.248% (inactive)
Cc1ccccc1N1C(=O)NC(=O)/C(=C\c2cc(C)n(C)c2C)C1=O |  | 1.58% (inactive)
COC(=O)C1=C(c2c(C)noc2C)C[C@@H]2CC[C@H]1N2C(=O)NCc1ccc2c(c1)OCO2 |  | 6.85% (inactive)
O=[N+]([O-])c1cnc2ccc3ccccc3c2c1 |  | -4.49% (inactive)
Cc1cccc(N2C(=O)NC(=O)/C(=C\c3cnn(-c4ccccc4)c3)C2=O)c1 | 15.1 µM (active) | 
Cc1ccc(Cn2nnnc2CN2CCC(n3nnc4ccccc43)CC2)cc1 |  | 0.191% (inactive)
COC(=O)C1=C(c2cccc(OCc3ccccc3)c2)C[C@@H]2CC[C@H]1N2C(=O)NCc1ccc(Br)cc1 |  | -2.45% (inactive)
CCC1(C)CC(CCNCc2ccc(N(C)C)cc2)(c2ccc(F)cc2)CCO1 (stereo not given) |  | -0.536% (inactive)
c1csc(-c2nnc(COc3ccc4c(c3)OCO4)o2)c1 | 19 µM (active) | 
CN1CCC(OC(=O)c2cccc(F)c2)CC1 |  | -2.03% (inactive)
CC(C)c1ccc(OCC(=O)N2CCCN(C)CC2)cc1 |  | -16.6% (inactive)
COC(=O)C1=C(c2ccc3ccccc3c2)C[C@@H]2CC[C@H]1N2C(=O)NCCO |  | -1.46% (inactive)
COC(=O)C1=C(c2ccc(Cl)c(C(F)(F)F)c2)C[C@@H]2CC[C@H]1N2C(=O)NC(C)C |  | 2.4% (inactive)
CN1CCN(C(=O)COc2ccc(C(C)(C)C)cc2Br)CC1 |  | 0.792% (inactive)
O=C(CCC(=O)N1C[C@H]2C[C@@H](C1)c1cccc(=O)n1C2)NCc1ccccc1C(F)(F)F |  | -1.48% (inactive)
COC(=O)C1=C(c2ccc(-c3ccccc3)c(F)c2)C[C@@H]2CC[C@H]1N2C(=O)NCc1ccc(F)cc1 |  | -0.451% (inactive)
Cc1nnc(NC(=O)c2cccn(Cc3cccc(F)c3)c2=O)s1 |  | 2.28% (inactive)
Cc1cccc(Cn2cccc(C(=O)Nc3ccc4c(c3)OCCO4)c2=O)c1 | 15.1 µM (active) | 
CCN(CC)P(=O)(Oc1cccc(C)c1)N(CC)CC |  | 2.83% (inactive)
CN(C)C(=O)Oc1ccc2c(c1)O/C(=C\c1ccccc1)C2=O | 9.53 µM (active) | 
COc1ccc(C(=O)CC2C(=O)N(C)C(=O)N(C)C2=O)cc1 |  | -1.78% (inactive)
Cc1ccccc1NC(=O)COC(=O)c1cc(C)n(C2CC2)c1C |  | -2.71% (inactive)
CC(C)c1c(CN(C)C(C)Cc2ccccc2)n(C)n(-c2ccccc2)c1=O (stereo not given) |  | -1.08% (inactive)
